BAZ2B inh – blocks human BAZ2B | 4.4% of 360,000 active | Q9UIF8 | AlphaScreen BAZ2B-H3K14Ac peptide displacement | Potency, µM (series often up to 114 µM), for the others: top-dose activity change, negative = inhibition, usual class: inhibitors; note: % is set by controls: 0 for no effect and ±100 for the full control effect; nearly all actives have a fitted effect of over 60% in size
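AlphaScreen displacement: compounds (up to 110uM) incubated 30 min at room temperature with a preformed 50 nM BAZ2B/50 nM biotinylated H3K14Ac peptide complex in PBS pH 7.4 with Tween-20. Donor and acceptor beads at 10 ug/mL final added, 20 min light-protected before reading.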
G9a inh – inhibitors of human histone lysine methyltransferase G9a; G9a H3K9 monomethylation, AlphaScreen, 2 h; Potency, µM (doses to about 102 µM), for inactives: at the highest dose activity, negative = inhibition, actives largely listed as inhibitors; 8.8% of 350,000 active; note: % is set by controls: 0 for no effect and ±100 for the full control effect; nearly all actives have a fitted effect of over 75% in size
Target sequence (Q96KQ7 913-1193 limits assumed): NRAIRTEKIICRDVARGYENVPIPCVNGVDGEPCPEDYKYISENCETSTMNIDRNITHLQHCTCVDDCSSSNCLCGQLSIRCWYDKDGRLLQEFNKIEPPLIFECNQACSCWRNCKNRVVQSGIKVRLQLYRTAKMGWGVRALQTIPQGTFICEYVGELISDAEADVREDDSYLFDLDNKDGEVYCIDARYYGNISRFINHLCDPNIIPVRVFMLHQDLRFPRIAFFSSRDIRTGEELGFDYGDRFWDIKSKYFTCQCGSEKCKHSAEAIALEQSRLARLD
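Methyltransferase reactions run at room temperature for 2 h (20 nM enzyme, 500 nM biotin-H3K9 peptide, 20 uM SAM) after a 15 min compound preincubation; product detected by AlphaScreen beads and anti-H3K9me1 antibody.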
Sfp PPTase inh – Sfp phosphopantetheinyl transferase inhibition; Potency, µM, without a hit: largest response in the series, negative = inhibition, most hits filed as inhibitors; 3.5% of 310,000 active; Q9F4F7; Biochemical Sfp PPTase activity, qHTS;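 note: the enzyme is Sfp with the accession as filed and its product quenches rhodamine fluorescence; 0% = enzyme reaction without inhibitor and -100% = no enzyme wells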
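Compounds were incubated with enzyme (final 15 nM) for 15 min at room temperature before substrate addition started the reaction. Fluorescence at 525 nm excitation, 598 nm emission was recorded immediately and after 30 minutes.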
HP1b binding inh – inhibitors of HP1-beta chromodomain binding to methylated histone tails; AID 540317; AlphaScreen HP1-beta / biotin-H3K9me3 peptide binding; 0.56% of 390,000 active; Potency, µM (series often up to 114 µM), for the others: at the highest dose activity change, negative = inhibition, actives largely listed as inhibitors; note: nearly all actives have a fitted effect of over 70% in size
Target sequence (P83916 whole entry, looked up): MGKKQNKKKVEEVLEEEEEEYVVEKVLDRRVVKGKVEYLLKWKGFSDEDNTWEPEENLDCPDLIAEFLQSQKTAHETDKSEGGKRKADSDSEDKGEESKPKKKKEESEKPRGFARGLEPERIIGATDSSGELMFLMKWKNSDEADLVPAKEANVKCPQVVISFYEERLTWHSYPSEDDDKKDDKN
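Compound inhibition of the preformed complex between 50 nM HP1-beta and 50 nM biotinylated H3K9me3 peptide was read by AlphaScreen. Buffer was PBS pH 7.4 with 0.01% Tween-20. Incubations ran 30 min at room temperature, with 10 ug/mL donor/acceptor beads.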
JMJD2A Tudor inh – JMJD2A Tudor domain (human) inhibition; Potency, µM (titrated, usually from 114 µM), without a hit: top-dose activity change, negative = inhibition, most hits filed as inhibitors; AID 504339; 4.4% of 390,000 active; AlphaScreen JMJD2A-Tudor / H3K4me3 peptide binding; O75164; note: % is set by controls: 0 for no effect and ±100 for the full control effect; nearly all actives have a fitted effect of over 50% in size
* marks the source's active call; other numbers are inactive results; ? = inconclusive; / = no result shown; ! = not confirmed by another sample; [ ] = dose if it differs, or a comment. Rows were chosen to be rich in hits. Some 12% of all compounds tested hit in one or more screens of this group. Calls come from the whole dose curve; as a rule, active = well fitted curve in the direction sought with a large enough effect; inconclusive = small, poorly fitted or top-dose-only effect, or another doubt; inactive = no such curve, though single readings can be large; an effect the other way counts as inactive or inconclusive. Potency is the fitted concentration of half-maximal effect.

SMILES | BAZ2B inh | G9a inh | Sfp PPTase inh | HP1b binding inh | JMJD2A Tudor inh
COc1ccc(NC(=O)c2ccc(CN3CCN(c4ccccc4)CC3)cc2)cc1 | 10% | ? | -5% | 16% | 1%
Nc1cc(S(=O)(=O)O)cc([N+](=O)[O-])c1O | ? | 45µM* | 79µM* | 35µM* | 35µM*
CCCN1CNc2c(c(=O)[nH]c(=S)n2CCc2ccc(Cl)cc2)C1 | / | / | / | 29% | -16%
CCN1CCN(C(c2ccccc2)c2c(O)cc(C)n(Cc3ccco3)c2=O)CC1 (centres undefined) | -19% | ? | / | 14%[57 µM] | ?
Cc1ccccc1-n1c(-c2ccoc2C)n[nH]c1=S | 0% | 2.2µM* | -13% | 5% | 7.9µM*
c1cncc(CNC2CCCc3ccccc32)c1 (centres undefined) | 4% | 45µM* | -3% | 23% | ?
O=C(CCNC(=O)c1ccccc1)Nc1cccnc1 | 19% | -26% | 0% | -1% | 45µM*
C/C(CC(=O)Nc1ccc(N(C)C)cc1)=N\NC(=O)c1ccncc1 | -33% | 35µM* | -5% | 17% | -12%
NC(=O)c1nc[nH]c1C(=O)Nc1cccc(NC(=O)c2cccc(C(F)(F)F)c2)c1 | / | / | / | 47% | -14%
C=C1CC[C@H](O)C/C1=C/C=C1\CCC[C@]2(C)[C@@H]([C@H](C)CCCC(C)(C)O)CC[C@@H]12 | / | 1%[12.7 µM] | 21% | / | /
CCOc1ccccc1Nc1nnc(SCC(=O)NC(Cc2c[nH]c3ccccc23)C(=O)O)s1 (centres undefined) | -31% | 40µM* | 8% | -9% | -29%
COc1ccc(C(=O)NCC2CCCO2)cc1 (centres undefined) | 10% | -37% | 1% | 18% | -14%
CC1CCCN(CCOc2cccc(Oc3ccccc3)c2)C1 (centres undefined) | 56µM* | 8.9µM* | -13% | ? | 22µM*
CC(C)CCN(C(=O)C1CSC2(C)CCC(=O)N12)c1c(N)n(Cc2ccccc2)c(=O)[nH]c1=O (centres undefined) | ? | 28µM* | / | 5% | -19%
N#Cc1c(NC(=O)Cn2nc(C(F)(F)F)c3c2CCCC3)sc2c1CCC2 | 79µM* | 2.8µM* | ? | 32µM* | ?
Cc1cc(C)cc(-n2c(SCC(=O)N3CCOCC3)nc3c([nH]c4ccccc43)c2=O)c1 | 34% | 6%[59 µM] | / | 51%[57 µM] | -5%
Cc1sc2nc3ccc(N4CCCC4)nn3c(=O)c2c1C | -2% | 35µM* | 25µM* | 11% | -10%
COc1c(N)c2ccccc2[nH]c1=O | 1% | ? | 13µM* | 24% | -7%
COc1ccc(CCNC(=O)Nc2ccccc2[N+](=O)[O-])cc1 | -15% | 50µM* | 19% | -16% | -32%
O=C(COc1ccc2c(-c3ccccc3)cc(=O)oc2c1)N[C@H](Cc1c[nH]c2ccccc12)C(=O)O | -38% | 20%[12.7 µM] | 0% | 4% | -26%
Nc1nn(-c2ccccc2)c(N)c1N=Nc1ccccc1F | 35µM* | ? | -8% | -33% | ?
N[C@@H](Cc1c[nH]c2ccccc12)C(=O)O | 50µM* | 8.4µM*! | ? | / | /
O=C(Nc1ccc(N2CCCCC2)cc1)c1ccc(F)cc1F | -6% | / | 5% | 7% | -16%
CCC(C(=O)Nc1nc(C)c(C)s1)c1ccccc1 (centres undefined) | 50µM* | -8%[0.501 µM] | 50µM* | 11% | -23%
CC(=Nc1ccc(C)cc1C)c1sc2ccccc2c1O | ? | ? | -6% | 20% | 56µM*
SMILES | BAZ2B inh | G9a inh | Sfp PPTase inh | HP1b binding inh | JMJD2A Tudor inh
O=C(NCC(c1ccco1)N1CCCC1)c1ccccc1Sc1ccc(C(F)(F)F)cc1[N+](=O)[O-] (centres undefined) | ? | 10µM* | / | -29% | ?
Cc1nc(NC(=O)c2ccco2)sc1-c1csc(Nc2ccc(Cl)cc2Cl)n1 | -31% | ? | -4% | 0% | ?
C/C(CCN1CCCc2nc(C)c(C)cc21)=N\OC[C@@H](C)[C@H](OCc1ccccc1)C(C)C | / | / | -4% | / | /
Cc1cc(C)cc(N2C(=O)N(Cc3cccc(F)c3)c3ccccc3S2(=O)=O)c1 | 2% | -2%[59 µM] | / | 29% | -20%
COc1cnc(-c2ccccn2)nc1N(C)c1ccccc1 | 20µM* | ? | 50µM* | 2% | 25µM*
CC(=O)Nc1ccc(NC(=O)c2cnn(-c3ccccc3)c2C2CCN(C(=O)OC(C)(C)C)CC2)cc1 | / | -7%[59 µM] | / | 44% | -14%
Oc1ccc(-c2n[nH]c(=S)n2Cc2ccco2)cc1 | -29% | 2.8µM* | -2% | -9% | 3.5µM*
Cc1ccc(Nc2nnc(SCC(=O)NC(Cc3c[nH]c4ccccc34)C(=O)O)s2)cc1 (centres undefined) | 50µM* | 13µM* | -13% | 1% | -23%
CCc1c(C(=O)NNC(=S)Nc2ccc(S(=O)(=O)Nc3ncccn3)cc2)csc1C | 1% | 20µM* | 18% | 28% | -13%
COc1ccccc1-c1noc(CCCC(=O)NC2CCCCC2)n1 | -1% | 19% | 11% | 20% | 0%
Cc1cc(C)nc(SCCC(=O)N(C)C)n1 | -1% | 8.9µM* | 50µM* | 39% | ?
Cn1cc(S(=O)(=O)N2CCCC2)cc1C(=O)O | / | / | / | 22% | -30%
Cc1ccccc1Cn1ccc(NC(=O)c2cc3ncc(Br)cn3n2)n1 | 50µM* | -37% | 8% | 33% | -11%
COC(=O)CN(Cc1ccco1)S(=O)(=O)c1ccccc1 | -7% | -21%[59 µM] | 56µM* | 0% | -14%
c1coc(Cn2c(SCc3nc4ccccc4[nH]3)nnc2-c2cccs2)c1 | -5% | 50µM* | 14% | 21% | -33%
N#Cc1c(=O)c2nc(NCCCO)ncc2n2c(=O)c3ccccc3[nH]c12 | 13µM* | 45µM* | 0% | 28% | 56µM*
CC(C)NCC(O)Cn1c2c(c3ccccc31)CCc1c-2cnn1-c1ccccc1 (centres undefined) | ? | ? | ? | ? | 50µM*
Cc1cc(C)c(S(=O)(=O)/N=C2\C=C(NS(=O)(=O)c3ccccc3)C(=O)c3ccccc32)c(C)c1 | 5.6µM* | 6.3µM* | -15% | ? | 13µM*
CC12CN(C(=O)c3cccc([N+](=O)[O-])c3)C3(C#N)CC1CCC23C (centres undefined) | 4% | / | -5% | 14% | -19%
COc1cccc(CN2CCNC(=O)C2CC(=O)N(C)C2CCOCC2)c1 (centres undefined) | -6%[57.1 µM] | ? | -2% | 44% | -4%
CCOC(=O)c1cc(-c2ccc(C)cc2)n(CCC(=O)Nc2cc(Cl)ccc2C)c1C | -1% | 4%[59 µM] | / | 15% | -7%
O=C(COC(=O)c1cc(Br)ccc1O)Nc1ccc2c(c1)OCO2 | 6% | -9%[12.7 µM] | / | 14% | -20%
Cc1cccc(Cn2ccn(Cc3ccc(Cl)cc3)c(=O)c2=O)c1 | ? | 5%[59 µM] | / | 40% | 0%
Cc1sc(NC(=O)C2CSC3(C)CCC(=O)N23)nc1-c1ccc(F)cc1 (centres undefined) | -14% | / | -7% | 3% | -27%

Compound activity as filed in PubChem BioAssay.
